Experimental findings from PubChem BioAssay (Tox21) are described below.

In assay [1] the target is Progesterone receptor (Homo sapiens) (UniProt P06401). The assay can be described thus: qHTS assay to identify small molecule agonists of the progesterone receptor (PR) signaling pathway (AID 1346784; calls by dose curve; further: nearly all actives have a fitted effect of over 30% in size). Summed up:
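Using charcoal-stripped serum (2%) to limit endogenous steroids, PR-UAS-bla HEK 293T cells received compounds for 16 hr at 37C after 6 hr plating; beta-lactamase FRET fluorescence was recorded following 2 hr substrate loading at room temperature.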

Assay [2] has the same target. Nature of the assay: qHTS assay to identify small molecule antagonists of the progesterone receptor (PR) signaling pathway (AID 1346795; active means well fitted inhibition curve with a large enough effect in the signal ratio in the repeat runs, not every such curve was filed as active; the % refers to the signal ratio; further: potency means the concentration at half of the fitted maximal effect). The essentials:
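Inhibition of R5020-induced (1 nM final) beta-lactamase reporter signal in PR-UAS-bla HEK293T cells was scored by FRET fluorescence after overnight (16 hr) compound treatment.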

Assay [3] in a line: qHTS assay to identify small molecule antagonists of the progesterone receptor (PR) signaling pathway - cell viability counter screen (AID 1346798). Further: series mostly up to about 92 µM; nearly all actives have a fitted effect of over 50% in size. The essentials: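 ATP content as viability readout: CellTiter-Glo luminescence, 30 min room temperature, in PR-UAS-bla HEK293T cells after 16 hr compound/R5020 treatment at 37C and 5% CO2.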
The nature of assay [4]: qHTS assay to identify small molecule agonists of the progesterone receptor (PR) signaling pathway - cell viability counter screen (AID 1346799; calls by dose curve; further: nearly all actives have a fitted effect of over 45% in size). Summed up:
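Cytotoxicity in PR-bla HEK293T cells: 16 h compound, 37C; CellTiter-Glo added post-FRET read; luminescence after 30 min RT.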

Assay [5] can be described thus: qHTS assay to identify small molecule antagonists of the TGF-beta/Smad signaling pathway - cell viability counter screen (AID 1346824). Further: nearly all actives have a fitted effect of over 50% in size. Summed up: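 SBE-bla HEK 293T cells, incubated overnight, then compound plus 0.25 ng/mL TGF-beta1 (stock added) for 5 hr at 37 C. Viability was read in the same wells by CellTiter-Glo luminescence after 30 min at room temperature.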

Assay [6] can be described thus: qHTS assay to identify small molecule agonists of the TGF-beta/Smad signaling pathway (AID 1346859; active means well fitted activation curve with a large enough effect in the signal ratio in the repeat runs, not every such curve was filed as active; the % refers to the signal ratio; further: series mostly up to about 77 µM). Summed up: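 Stable Smad binding element-beta-lactamase HEK 293T cells; 5 hr compound exposure at 37 C under 5% CO2; 2 hr room-temperature substrate step; fluorescence excited at 405 nm, collected at 460 nm and 530 nm.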
Assay [7] concerns the target Thyrotropin-releasing hormone receptor (Homo sapiens) (UniProt P34981). Nature of the assay: qHTS assay to identify small molecule antagonists of the thyrotropin-releasing hormone receptor (TRHR) signaling pathway (AID 1346877; active means well fitted inhibition curve with a large enough effect in the repeat runs, not every such curve was filed as active; further: series mostly up to about 51 µM). Summed up:
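HEK293/TRHR cells, 18 h, 37 °C; Ca2+ dye 2 h; cpd 5 min RT; TRH 1 nM final; fluorescence read 3 min, 1 s intervals; 15 concs, triplicate.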

Assay [8] has the same target. Nature of the assay: qHTS assay to identify small molecule agonists of the thyrotropin-releasing hormone receptor (TRHR) signaling pathway (AID 1346891; calls by dose curve;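 further: HEK293 cells expressing TRHR with calcium dye readout; series mostly up to about 58 µM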). Summed up:
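In 1536-format, 1500 TRHR-Hek293 cells per well grew 18 h, took up calcium dye for 2 h at 37 °C, received compound, and were read kinetically; 15-point titrations, triplicates.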

Assay [9] is described as follows: Human pregnane X receptor (PXR) small molecule agonists, qHTS cell viability counter screen (AID 1346977). Further: nearly all actives have a fitted effect of over 50% in size. Summed up:
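Readout is CellTiter-Fluor fluorescence from PXR-Luc HepG2 cells. Plated cells rested 5hr, then were treated with compounds for 24hr at 37C and 5% CO2, with reagent present during the last hour.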

The nature of assay [10]: Caspase-3/7 induction in HepG2 cells by small molecules, qHTS assay (AID 1346978). Further: nearly all actives have a fitted effect of over 15% in size. The essentials: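 Wild-type HepG2 cells, 2,000/well, settled 5 hr at 37 C and 5% CO2, then compound-treated for 17 hr; caspase-3/7 activity read by luminescent Caspase-Glo 3/7 after 30 min at room temperature.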
Assay [11] in a line: Caspase-3/7 induction in CHO-K1 cells by small molecules, qHTS cell viability counter screen (AID 1346979). Further: nearly all actives have a fitted effect of over 35% in size. Further: potency means the concentration at half of the fitted maximal effect. Summed up: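 To flag cytotoxic compounds, treated CHO-K1 wild-type cells were given CellTiter-Fluor at 16hr and read fluorescently after 1hr at 37C; the caspase-3/7 luminescence was measured in these same wells.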
The nature of assay [12]: Caspase-3/7 induction in CHO-K1 cells by small molecules, qHTS assay (AID 1346980). Further: nearly all actives have a fitted effect of over 15% in size. The essentials: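 Wild-type CHO-K1 cells exposed to compounds for 17hr at 37 C, 5% CO2. Caspase-3/7 activity then measured by Caspase-Glo 3/7 luminescence after 30min at room temperature.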
Assay [13] addresses Nuclear receptor subfamily 1 group I member 2 (Homo sapiens) (UniProt O75469). Nature of the assay: Human pregnane X receptor (PXR) small molecule agonists, qHTS assay (AID 1346982). Further: nearly all actives have a fitted effect of over 35% in size. Further: potency means the concentration at half of the fitted maximal effect. The essentials:
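HepG2 PXR-Luc reporter line, 5% charcoal-stripped FBS; 5 hr pre-incubation, compound (DMSO) 24 hr at 37 C/5% CO2; ONE-Glo 30 min RT; luminescence read-out.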

Assay [14] deals with Acetylcholinesterase (Homo sapiens) (UniProt P22303). The assay can be described thus: Acetylcholinesterase (AChE) small molecule antagonists: colormetric cell-based qHTS assay (AID 1347395; calls by dose curve; further: nearly all actives have a fitted effect of over 30% in size; further: potency means the concentration at half of the fitted maximal effect). The essentials: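 Neuroblastoma line SH-SY5Y supplied the enzyme; cells were preincubated with compound for 30 min at 37 C and 5% CO2. Acetylthiocholine with DTNB was then added for 90 min at 37 C, and thiocholine was measured by colour.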

Assay [15] shares this target. The assay can be described thus: Acetylcholinesterase (AChE) small molecule antagonists: enzyme-based qHTS assay (AID 1347397; calls by dose curve; further: nearly all actives have a fitted effect of over 55% in size). The conditions noted are these: Potency: AChE enzyme activity inhibition. Summed up:
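Colorimetric DTNB read-out of thiocholine released from acetylthiocholine by recombinant human AChE (50 mU/mL as dispensed). Compounds were preincubated 30 min at RT before substrate/DTNB addition, with a 10 min RT reaction.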

Assay [16] can be described thus: qHTS assay to identify small molecule agonists of the TGF-beta/Smad signaling pathway - cell viability counter screen (AID 1346829). Further: top concentration of the series differs between compounds; nearly all actives have a fitted effect of over 45% in size. The essentials: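 Same-well cytotoxicity: CellTiter-Glo added after the 2 hr room-temperature beta-lactamase substrate step, luminescence measured 30 min later; cells had 5 hr of compound at 37 C.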
A short description of assay [17]: Caspase-3/7 induction in HepG2 cells by small molecules, qHTS cell viability counter screen (AID 1346981). Further: series mostly up to about 92 µM; nearly all actives have a fitted effect of over 30% in size. The essentials: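 Fluorescence read-out of live-cell protease activity (CellTiter-Fluor) after 1 hr with reagent. This was measured in the same wells as the caspase-3/7 luminescence, on HepG2 cells exposed to DMSO-dissolved compounds for 16 hr at 37 C.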
The target in assay [18] is Nuclear receptor subfamily 1 group I member 2 (Rattus norvegicus) (UniProt Q9R1A7). The assay can be described thus: Rat pregnane X receptor (rPXR) activation by small molecules, qHTS assay (AID 1346983). Further: nearly all actives have a fitted effect of over 20% in size. As to conditions: rPXR luciferase reporter cells, One-Glo luminescence, 24 h; max activation: stronger effect = higher value. The essentials:
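Cell-based rPXR activation assay: rPXR cells, 2,000 per well, rested 5hr at 37 C, then exposed to compounds in DMSO for 24 hr at 37 C. Luciferase activity read by One-Glo luminescence after 30 min at room temperature.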

Assay [19] addresses Nuclear receptor subfamily 1 group I member 2 (Homo sapiens) (UniProt O75469). Nature of the assay: CYP3A4 induction through human pregnane X receptor (PXR) by small molecules, qHTS assay (AID 1346984). Further: nearly all actives have a fitted effect of over 40% in size. The essentials:
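HepG2-derived DPX-2 line carrying PXR plus a CYP3A4-promoter luciferase reporter; cells plated 5 hr, compound-exposed 24 hr at 37C. CYP3A4 activity probed with 3uM (final) Luciferin-IPA for 3hr, then luciferase read after One-Glo.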

For assay [20] the target is unchanged. Nature of the assay: Human pregnane X receptor (PXR) activation by small molecules, qHTS assay (AID 1346985). Further: nearly all actives have a fitted effect of over 40% in size. Summed up:
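DPX-2 cells (HepG2 co-transfected with a PXR response element and a CYP3A4-promoter luciferase construct) were seeded at 2,000 per well, rested 5 hr at 37C, then exposed to DMSO-dissolved compounds for 24 hr. Activation was read as luciferase luminescence.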

Each structure is given as a SMILES string. A number with no mark means an inactive call. Results filed as inconclusive are left out. Active and inactive are the calls of the source. Unless noted, the call rests on the fitted dose curve; in most records, active means well fitted curve in the direction sought with a large enough effect in the repeat runs; inconclusive means weak or mixed curves; inactive means no such curve, though single readings can be large; an effect the other way counts as inactive or inconclusive.
On the % scale 0 is the no-effect control and ±100 the full control effect.

Chain of Thyrotropin-releasing hormone receptor (Homo sapiens) (P34981 whole entry, looked up): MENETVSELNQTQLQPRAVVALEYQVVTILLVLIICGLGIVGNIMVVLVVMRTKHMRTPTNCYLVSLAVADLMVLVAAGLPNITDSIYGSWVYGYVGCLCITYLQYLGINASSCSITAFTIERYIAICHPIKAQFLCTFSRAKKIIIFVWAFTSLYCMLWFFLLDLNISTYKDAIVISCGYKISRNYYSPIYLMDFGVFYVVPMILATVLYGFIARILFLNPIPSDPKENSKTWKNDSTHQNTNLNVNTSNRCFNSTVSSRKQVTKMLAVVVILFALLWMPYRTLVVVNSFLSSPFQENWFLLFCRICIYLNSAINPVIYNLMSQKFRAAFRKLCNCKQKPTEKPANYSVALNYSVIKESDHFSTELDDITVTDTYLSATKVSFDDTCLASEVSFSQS
Chain of Nuclear receptor subfamily 1 group I member 2 (Homo sapiens) (O75469 whole entry, looked up): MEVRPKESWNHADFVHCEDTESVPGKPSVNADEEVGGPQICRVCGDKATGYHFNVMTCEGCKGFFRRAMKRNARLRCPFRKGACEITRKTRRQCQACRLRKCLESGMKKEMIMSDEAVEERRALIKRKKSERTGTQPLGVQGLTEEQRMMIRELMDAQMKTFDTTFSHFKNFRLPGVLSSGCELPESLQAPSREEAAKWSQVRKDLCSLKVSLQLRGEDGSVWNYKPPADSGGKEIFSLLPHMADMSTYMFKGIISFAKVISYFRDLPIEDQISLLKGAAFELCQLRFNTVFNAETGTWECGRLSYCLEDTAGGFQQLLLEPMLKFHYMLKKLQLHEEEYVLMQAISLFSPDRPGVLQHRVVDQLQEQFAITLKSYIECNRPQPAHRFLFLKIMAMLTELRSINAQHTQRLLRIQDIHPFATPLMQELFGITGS
Chain of Progesterone receptor (Homo sapiens) (P06401 whole entry, looked up): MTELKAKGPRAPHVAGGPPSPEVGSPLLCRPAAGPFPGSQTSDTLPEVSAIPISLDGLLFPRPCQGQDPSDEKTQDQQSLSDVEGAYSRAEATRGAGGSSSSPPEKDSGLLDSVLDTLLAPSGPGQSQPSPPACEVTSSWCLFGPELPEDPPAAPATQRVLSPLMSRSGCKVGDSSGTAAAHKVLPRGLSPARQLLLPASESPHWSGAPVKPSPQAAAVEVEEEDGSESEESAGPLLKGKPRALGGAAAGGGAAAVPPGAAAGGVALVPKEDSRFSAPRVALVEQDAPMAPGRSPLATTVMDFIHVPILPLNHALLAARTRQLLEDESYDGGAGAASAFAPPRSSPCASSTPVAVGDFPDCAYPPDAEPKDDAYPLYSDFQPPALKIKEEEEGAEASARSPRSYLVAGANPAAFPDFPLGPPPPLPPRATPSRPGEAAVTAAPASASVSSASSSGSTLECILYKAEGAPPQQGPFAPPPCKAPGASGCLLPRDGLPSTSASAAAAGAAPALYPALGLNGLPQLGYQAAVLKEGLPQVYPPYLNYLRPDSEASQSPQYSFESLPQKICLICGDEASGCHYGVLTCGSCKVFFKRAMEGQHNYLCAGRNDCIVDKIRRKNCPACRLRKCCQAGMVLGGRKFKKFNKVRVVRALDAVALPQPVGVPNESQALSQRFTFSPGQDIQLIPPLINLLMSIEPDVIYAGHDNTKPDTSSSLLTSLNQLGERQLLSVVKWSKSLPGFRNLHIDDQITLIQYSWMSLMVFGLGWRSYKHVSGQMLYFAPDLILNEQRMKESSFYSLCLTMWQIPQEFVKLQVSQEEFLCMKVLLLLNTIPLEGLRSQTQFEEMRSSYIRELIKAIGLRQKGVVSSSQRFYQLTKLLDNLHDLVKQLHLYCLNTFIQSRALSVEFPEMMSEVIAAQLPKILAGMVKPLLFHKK
Chain of Acetylcholinesterase (Homo sapiens) (P22303 whole entry, looked up): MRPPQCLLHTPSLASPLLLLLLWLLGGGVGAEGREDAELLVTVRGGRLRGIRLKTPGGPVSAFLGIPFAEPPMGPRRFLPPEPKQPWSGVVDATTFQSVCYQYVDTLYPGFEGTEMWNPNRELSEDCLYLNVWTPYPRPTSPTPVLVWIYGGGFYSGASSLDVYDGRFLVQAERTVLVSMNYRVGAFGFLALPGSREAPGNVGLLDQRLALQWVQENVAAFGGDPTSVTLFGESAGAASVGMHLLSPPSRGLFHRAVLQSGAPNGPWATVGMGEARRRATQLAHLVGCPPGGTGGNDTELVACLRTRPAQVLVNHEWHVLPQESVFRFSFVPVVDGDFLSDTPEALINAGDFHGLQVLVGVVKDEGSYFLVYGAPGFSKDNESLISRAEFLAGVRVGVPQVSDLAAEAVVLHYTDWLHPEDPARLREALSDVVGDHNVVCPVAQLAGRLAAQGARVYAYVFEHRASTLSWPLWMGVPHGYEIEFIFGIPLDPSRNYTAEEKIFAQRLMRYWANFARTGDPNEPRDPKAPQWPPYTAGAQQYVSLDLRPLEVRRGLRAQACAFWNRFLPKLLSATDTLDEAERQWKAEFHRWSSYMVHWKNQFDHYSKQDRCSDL
Chain of Nuclear receptor subfamily 1 group I member 2 (Rattus norvegicus) (Q9R1A7 whole entry, looked up): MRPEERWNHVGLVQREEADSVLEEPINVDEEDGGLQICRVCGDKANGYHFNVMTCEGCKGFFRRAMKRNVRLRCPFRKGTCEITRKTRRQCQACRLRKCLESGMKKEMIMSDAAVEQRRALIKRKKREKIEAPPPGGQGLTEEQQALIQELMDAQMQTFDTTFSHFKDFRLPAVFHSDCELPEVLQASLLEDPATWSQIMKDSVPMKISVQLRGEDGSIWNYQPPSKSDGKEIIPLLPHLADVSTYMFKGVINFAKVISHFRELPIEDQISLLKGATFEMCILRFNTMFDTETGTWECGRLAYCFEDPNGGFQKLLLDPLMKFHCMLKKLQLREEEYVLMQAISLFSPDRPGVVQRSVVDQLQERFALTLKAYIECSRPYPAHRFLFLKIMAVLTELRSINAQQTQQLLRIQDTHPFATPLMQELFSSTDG

For `CCCCc1ccc(O)cc1`, the Potency result in assay [1], in assay [2], in assay [3], in [4], in assay [5] and in [9] was “inactive” each time. For the same molecule, the Potency entry in assay [10], in [11], in assay [12], in assay [13], in [14] and in [15] was “inactive” throughout. For the same molecule, the call in [6], in assay [7] and in assay [8] was inactive.

For `CN1CCC(N(Cc2ccccc2)c2ccccc2)CC1`, the Potency entry in assay [1], in assay [2], in assay [3], in assay [4], in assay [5] and in assay [10] was “inactive” throughout. Further, the Potency entry in assay [11], in assay [12], in assay [17], in assay [13], in assay [14] and in [15] was “inactive” in each case. Also, the result in assay [16], in assay [6], in [7] and in [8] was inactive.

Take `O=C(O)c1ccc2[nH]cc(CCCCN3CC=C(c4ccccc4)CC3)c2c1`: the Potency result in assay [1], in [2], in [3], in assay [4], in [5] and in [9] was “inactive” throughout. For the same molecule, the Potency entry in assay [10], in [11], in assay [12], in assay [17], in [13] and in [19] was “inactive” in each case. For the same molecule, the Potency entry in [20] and in assay [14] was “inactive” each time. In addition, the call in assay [16] and in [6] was inactive. Moreover, the max activation in [18] is -0.864%.

In the case of `Nc1c(Br)cc([N+](=O)[O-])cc1[N+](=O)[O-]`, the Potency entry in [1], in assay [3], in assay [4], in assay [5], in [10] and in assay [12] was “inactive” each time. Besides, in assay [15], the Potency result is “inactive”. In addition, the Potency was 27.6 µM (active) in assay [2], 55.1 µM (active) in assay [11], 55.1 µM (active) in assay [13] and 36 µM (active) in assay [14]. The outcome in [16], in assay [6], in assay [7] and in [8] was inactive.

In the case of `COC(=O)COc1ccc(Cl)cc1Cl`, the Potency entry in assay [1], in assay [2], in assay [3], in [4], in [5] and in assay [9] was “inactive” throughout. For the same molecule, the Potency entry in assay [10], in assay [12], in assay [17], in assay [13], in assay [14] and in assay [15] was “inactive” each time. Further, the outcome in [16], in [7] and in assay [8] was inactive.

As for `CN(C)CCc1ccc(O)cc1`, the Potency entry in [1], in assay [2], in assay [3], in assay [4], in assay [5] and in [9] was “inactive” throughout. For the same molecule, the Potency result in assay [10], in assay [12], in assay [17], in [13], in assay [19] and in assay [20] was “inactive” each time. The Potency result in assay [14] and in assay [15] was “inactive” in each case. Further, the molecule was classed as inactive in assay [16], in assay [6], in assay [7] and in assay [8]. In [18], the max activation is -2.69%.

Take `C(CCOCC1CO1)COCC1CO1` (centres undefined): the Potency result in assay [1], in assay [2], in [3], in assay [4], in assay [5] and in assay [9] was “inactive” in each case. Further, the Potency result in [10], in assay [11], in assay [12], in assay [17], in assay [13] and in assay [14] was “inactive” in each case. The molecule was classed as inactive in [6], in assay [7] and in assay [8].

With `CCS(=O)(=O)C(C)(C)S(=O)(=O)CC`, the Potency result in assay [1], in assay [2], in assay [3], in assay [4], in [5] and in assay [9] was “inactive” in each case. For the same molecule, the Potency result in [10], in assay [11], in assay [12], in assay [13], in assay [19] and in assay [20] was “inactive” in each case. Further, in assay [14], the Potency result is “inactive”. For the same molecule, the molecule was called inactive in assay [16], in [7] and in assay [8]. In assay [18], the max activation is -0.861%.
